Test results from the supplement of paper PMC8975748.
Where a name gives a salt, the structure may show the parent alone.

Test system: Saccharomyces cerevisiae BY4741 SeMeCo community
Experiment: z-score of subpopulation abundance vs DMSO median, subpopulation auxotrophic for UM; higher = larger share of this subpopulation than in DMSO controls
Conditions: 10 µM; 24 h; SM minimal medium; subpopulation (auxotrophy): UM
Protocol: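 Fluorescent four-plasmid SeMeCo (self-establishing metabolically cooperating S. cerevisiae BY4741 community; plasmids pH-mRuby2, pL-mWasabi, pU-eCFP, pM-TagRFP657) was grown 24 h in minimal SM medium with each Selleck FDA-approved drug at 10 µM in 384-well plates. Cells were fixed and imaged by high-content confocal microscopy. For each auxotrophic subpopulation (and the prototroph), a z-score gives the deviation from the DMSO vehicle-control population median.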

Going from CN1C2CCCC1CC(NC(=O)c1nn(C)c3ccccc13)C2 (stereo not given) [Granisetron HCl] to CCCN1CCCC[C@H]1C(=O)Nc1c(C)cccc1C [Ropivacaine], the “z-score of subpopulation abundance” value rises from -0.36 to -0.14.

First: CCCN(CCC)CCc1cccc2c1CC(=O)N2 [Ropinirole HCl]
Second: CCCN(CCc1cccs1)[C@H]1CCc2c(O)cccc2C1 [Rotigotine]
The “z-score of subpopulation abundance” value of the first is higher: 0.06 for the first, -1.79 for the second.

Going from Cc1cnc(NC(=O)C2=C(O)c3ccccc3S(=O)(=O)N2C)s1 [Meloxicam] to CN1C(C(=O)Nc2ccccn2)=C(O)c2sc(Cl)cc2S1(=O)=O [Lornoxicam], the “z-score of subpopulation abundance” value rises from -0.26 to 0.21.

Compared with CN1CCCN=C1/C=C/c1cccc(O)c1 [Oxantel Pamoate], Cc1ccc2c(Cl)cc(Cl)c(O)c2n1 [Chlorquinaldol] is lower in “z-score of subpopulation abundance” value: -1.73 for the first, -1.95 for the second.

First: N[C@H]1CONC1=O [L-Cycloserine]
Second: O=C1CN2Cc3c(ccc(Cl)c3Cl)N=C2N1 [Anagrelide HCl]
The “z-score of subpopulation abundance” value of the first is lower: -1.17 for the first, 0.39 for the second.

Compared with OCCN(CCO)c1nc(N2CCCCC2)c2nc(N(CCO)CCO)nc(N3CCCCC3)c2n1 [Dipyridamole], CCn1cc(C(=O)O)c(=O)c2cc(F)c(N3CCNCC3)nc21 [Enoxacin Sesquihydrate] is higher in “z-score of subpopulation abundance” value: -8.15 for the first, 1.24 for the second.

Compared with CCN(CC)CC#CCOC(=O)C(O)(c1ccccc1)C1CCCCC1 (stereo not given) [Oxybutynin], CN(C)CC(c1ccc(O)cc1)C1(O)CCCCC1 (stereo not given) [Desvenlafaxine] is higher in “z-score of subpopulation abundance” value: -0.47 for the first, -0.37 for the second.

Compared with CCOc1cc(NC(C)=O)ccc1C(=O)OC [Ethopabate], CCOC(=O)c1ccc(O)cc1 [Ethylparaben] is higher in “z-score of subpopulation abundance” value: 0.48 for the first, 1.66 for the second.

Compared with CC(C)c1c(C(=O)Nc2ccccc2)c(-c2ccccc2)c(-c2ccc(F)cc2)n1CC[C@@H](O)C[C@@H](O)CC(=O)O [Atorvastatin Calcium], O=C(O)CCC(=O)c1ccc(-c2ccccc2)cc1 [Fenbufen] is lower in “z-score of subpopulation abundance” value: 4.62 for the first, -0.92 for the second.

Compared with CC(=O)OCC[N+](C)(C)C [Acetylcholine iodide], CC(=O)OC(C)C[N+](C)(C)C (stereo not given) [Methacholine chloride] is higher in “z-score of subpopulation abundance” value: -0.32 for the first, 0.68 for the second.

Compared with CC(C)(O/N=C(\C(=O)N[C@@H]1C(=O)N2C(C(=O)[O-])=C(C[n+]3ccccc3)CS[C@H]12)c1csc(N)n1)C(=O)O [Ceftazidime], CO/N=C(\C(=O)N[C@@H]1C(=O)N2C(C(=O)O)=CCS[C@H]12)c1csc(N)n1 [Ceftizoxime sodium] is lower in “z-score of subpopulation abundance” value: 0.27 for the first, 0.12 for the second.

Going from Clc1ccc(CCC(Cn2ccnc2)Sc2c(Cl)cccc2Cl)cc1 (stereo not given) [Butoconazole] to CN(Cc1ccc(C(C)(C)C)cc1)Cc1cccc2ccccc12 [Butenafine HCl], the “z-score of subpopulation abundance” value falls from 0.29 to -1.21.

Going from C#C[C@]1(O)CC[C@H]2[C@@H]3CCc4cc(OC5CCCC5)ccc4[C@H]3CC[C@@]21C [Quinestrol] to COc1cccc2c1C(=O)c1c(O)c3c(c(O)c1C2=O)C[C@@](O)(C(=O)CO)C[C@@H]3O[C@H]1C[C@H](N)[C@H](O[C@@H]2CCCCO2)[C@H](C)O1 [Pirarubicin], the “z-score of subpopulation abundance” value falls from -0.33 to -3.46.

First: CCCNC(C)C(=O)Nc1ccccc1C (stereo not given) [Prilocaine hydrochloride]
Second: Cc1onc(-c2ccccc2)c1C(=O)N[C@@H]1C(=O)N2[C@@H]1SC(C)(C)[C@@H]2C(=O)O [Oxacillin sodium monohydrate]
The “z-score of subpopulation abundance” value of the first is higher: 0.54 for the first, 0.41 for the second.

Going from CN(C)CCC=C1c2ccccc2C=Cc2ccccc21 [Cyclobenzaprine HCl] to CN(C)CC/C=C1/c2ccccc2Sc2ccc(Cl)cc21 [Chlorprothixene], the “z-score of subpopulation abundance” value falls from 1.09 to 0.34.

Compared with CN(C)CCCC1(c2ccc(F)cc2)OCc2cc(C#N)ccc21 (stereo not given) [Citalopram HBr], COC(=O)Nc1nc2cc(C(=O)c3ccc(F)cc3)ccc2[nH]1 [Flubendazole] is lower in “z-score of subpopulation abundance” value: 0.83 for the first, -0.47 for the second.

First: O=C(O)CCC(=O)Nc1ccc(S(=O)(=O)Nc2nccs2)cc1 [Succinylsulfathiazole]
Second: O=C(c1ccc(F)cc1)C1CCN(CCn2c(=O)[nH]c3ccccc3c2=O)CC1 [Ketanserin]
The “z-score of subpopulation abundance” value of the first is higher: 0.02 for the first, -0.54 for the second.

First: C[C@@H]1CN(c2c(F)c(N)c3c(=O)c(C(=O)O)cn(C4CC4)c3c2F)C[C@H](C)N1 [Sparfloxacin]
Second: O=C(O)c1cn(C2CC2)c2cc(N3CCNCC3)c(F)cc2c1=O [Ciprofloxacin hydrochloride hydrate]
The “z-score of subpopulation abundance” value of the first is lower: -0.25 for the first, 0.65 for the second.

Compared with Cc1cc(-n2c(=O)[nH]c(=O)n(C)c2=O)ccc1Oc1ccc(SC(F)(F)F)cc1 [Toltrazuril], OC(c1ccccc1)(c1ccccc1)C12CC[N+](CCOCc3ccccc3)(CC1)CC2 [Umeclidinium bromide] is lower in “z-score of subpopulation abundance” value: -0.14 for the first, -1.45 for the second.

Compared with c1ccc(C2CN3CCSC3=N2)cc1 (stereo not given) [Tetramisole HCl], CCN(CC)CCNC(=O)c1cc(Cl)c(N)cc1OC [Metoclopramide HCl] is lower in “z-score of subpopulation abundance” value: 0.02 for the first, -1.49 for the second.
